TMEM16A inh – TMEM16A chloride channel inhibitors, primary screen, cell-based, HTS; Anoctamin-1 (Mus musculus), Q8BHY3; HEK293 TMEM16A/YFP iodide influx fluorescence, ionomycin; normalized B-score (activity score, 25-100; higher = stronger inhibition) at 10 µM; 1.2% of 310,000 active; AID 588511, 2011;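 active = ratio plate-corrected score three or more library SD toward inhibition, starting fluorescence score within five deviations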;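 note: score derived from kinetic fluorescence span divided by baseline fluorescence per well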
MPTP inh – mitochondrial permeability transition pore inhibitors, primary screen, biochemical, isolated mouse mitochondria, absorbance; inhibition, % at 10 µM; Ca2+ swelling absorbance, 30 min; AID 602449, 2012; 1.4% of 360,000 active;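 active = inhibition of 50% or more, scaled per plate between neutral and stimulator controls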;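 note: 0% = DMSO wells given calcium and 100% = 1 mM EGTA wells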
CRFBP-R2 block – antagonists of CRF-BP/CRF-R2 complex, primary screen, cell-based, HEK293, calcium dye fluorescence, uHTS | CRF-induced calcium fluorescence | inhibition, % at 11.8 µM | 0.59% of 350,000 active | AID 588475, 2011;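 active = inhibition of the ligand-induced calcium signal above about 50% at the single tested concentration, limit read from the data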
CRFBP-R2 agonist – agonists of CRF-BP/CRF-R2 complex, primary screen, cell-based, HEK293, calcium dye fluorescence, uHTS; CRF-binding protein / CRF receptor 2 complex (human); calcium dye fluorescence (FLIPR); percent of saturating CRF peptide response; activation, % at 13.2 µM; 0.46% of 350,000 active; AID 588473, 2011;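 active = activation of at least 50%, plus an integration ratio under a set limit after plate pattern correction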;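 note: plate controls were neutral control wells without compound for no effect and CRF at EC100 for full effect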
GRIN3A LBD mod – binders of NR3A ligand-binding domain, primary screen, biophysical, differential scanning fluorimetry, uHTS | 2.5% of 340,000 active | AID 1259313, 2017 | NR3A LBD differential scanning fluorimetry, Tm shift; 0% = protein alone, 100% = glycine-bound protein | Tm shift relative to glycine control, % at 25 µM;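 active = melting temperature shift of at least 10% of the positive control shift, at one fixed dose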
TMEM16A act – TMEM16A chloride channel activators or potentiators, primary screen, cell-based, HTS; Anoctamin-1 (Mus musculus), Q8BHY3; HEK293 TMEM16A/YFP-H148Q/I152L, iodide quench fluorescence; active compounds read low; B-score at 10 µM; 0.3% of 340,000 active;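 active = fluorescence-ratio B-score plate-corrected deviation score at least 3 library SD below zero, with starting fluorescence score within 5 deviations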;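 note: channel opened by trigger with iodide after compound preincubation; score built on the fluorescence ratio of max minus min over baseline; more negative score means more quench and so TMEM16A activation or potentiation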
Starred values were filed as active, the others as inactive; i = inactive; nt = no result shown. An excerpt weighted towards active compounds, which were near 5.1% of everything screened.

SMILES	TMEM16A inh	MPTP inh	CRFBP-R2 block	CRFBP-R2 agonist	GRIN3A LBD mod	TMEM16A act
COc1ccc(N=C2SCC(c3ccc([N+](=O)[O-])cc3)=NN2CCO)cc1	i	8	26	1	-1	i
O=C(CSc1nc2ccccc2s1)c1ccc(O)cc1O	i	2	-8	-1	30*	i
Cc1ccc(C(=O)Nc2nnc(NC(=S)Nc3ccccc3)s2)cc1	i	4	-37	-1	32*	i
Cc1cc(NC(=O)c2coc(=O)c(Br)c2)ccc1C(C)C	i	46	-31	4	2	i
CCN(CC)c1ccc(/C=C(/C#N)C(=O)NCc2ccccc2)o1	i	2	-157	141*	-3	i
COC(=O)c1ccc2c(=O)n(Cc3ccc(C(=O)NCCCN4CCC(C)CC4)cc3)c(=S)[nH]c2c1	i	-1	-9	-3	0	i
COc1ccc(-c2coc3c(C(=O)NCc4ccc(F)c(F)c4)cccc23)c(C)c1	nt	24	nt	nt	nt	nt
C=CCN(C(=O)Cn1nnc2ccccc21)C(C(=O)NCCOC)c1ccc(OC)cc1OC (stereo unspecified)	i	-1	10	2	-2	-6*
COc1ccc(-c2cc(-c3ccccc3)nc(=O)[nH]2)cc1	i	0	8	1	0	i
Cc1ccc(NC(=O)CCn2cc(C(F)(F)F)ccc2=O)cc1	i	1	122*	0	-4	i
CCOC(=O)Nc1cccc(NC(=O)c2ccccc2F)c1	i	-2	18	-1	2	-10*
CCCSc1cc(N2CCCC2)nc(-c2ccccc2)n1	i	14	-15	1	0	-26*
COc1ccc2nc(NC(=O)c3ccc4ncsc4c3)sc2c1	i	1	-10	1	26*	i
O=C(CCN1C(=O)C2C3CCC(C3)C2C1=O)Nc1cccc(Cl)c1 (stereo unspecified)	i	-1	-18	0	4	i
Cc1ccccc1CNC(=O)Nc1cccs1	i	0	53*	19	-2	i
O=C(N/N=C/c1c[nH]c2ccccc12)c1ccc(Cl)cc1	i	1	10	-1	37*	i
O=C(N/N=C\c1c(O)ccc2ccccc12)c1cncc(Br)c1	i	34	-113	167*	0	i
CSc1ccc(NC(=O)NCc2cccnc2)cc1	i	1	5	-1	-1	i
C/C(=N\NC(=O)c1cccc(N/N=C(\C)c2cc(O)ccc2O)c1)c1cc(O)ccc1O	i	1	-1	5	14*	i
CCc1nc2nc(C)c(NS(=O)(=O)c3ccc(Cl)cc3)c(=O)n2[nH]1	i	0	4	0	-2	i
CCOC(=O)/C(=C\C=C1/Sc2cc(OCC)c(OCC)cc2N1CC)C(C)=O	i	2	-414	322*	9	i
COc1ccc(NC(=O)c2ccc(COCC(F)(F)F)cc2)cc1OC	i	0	45	1	-2	i
COC(=O)C1CC(Cl)CN1c1ncc(C(F)(F)F)cc1Cl (stereo unspecified)	i	-1	52*	-2	2	i
COc1ccc(C(=O)C2CCCN(C(=O)c3ccoc3C)C2)cc1F (stereo unspecified)	i	0	-1	0	0	i
Oc1ccccc1/C=N/Nc1ccccc1	i	32	-5	-2	13*	i
SMILES	TMEM16A inh	MPTP inh	CRFBP-R2 block	CRFBP-R2 agonist	GRIN3A LBD mod	TMEM16A act
CCS(=O)(=O)c1nc(S(=O)(=O)c2ccc(C)cc2)c(N2CCOCC2)s1	i	0	-16	0	-3	i
COc1ccc(NC(=O)CSc2nc3ccccc3c(=O)n2CCCO)cn1	nt	0	-4	0	-1	i
COc1ccc(Nc2nc(C)c3ccccc3n2)cc1	i	-4	-32	0	38*	i
CCOC(=O)c1ccc(NC(=O)C2(c3ccc(Cl)cc3)CCCC2)cc1	i	-7	-39	9	-28	i
O=C(Nc1ccccc1)Nc1cccc(-c2cn3cccnc3n2)c1	i	-1	8	-2	13*	i
COc1ccc(-c2cc(-c3cc(OC)ccc3O)[nH]n2)cc1	i	9	-5	17	-2	i
CC(=O)NCCc1ccc(S(=O)(=O)Nc2ccc(NC(=O)c3ccc(F)cc3)cc2)cc1	i	-1	13	-2	0	i
O=[N+]([O-])c1ccc(O)c(C=Nc2ccc3c(c2)OCO3)c1	i	6	-6	4	-1	i
CCCCn1c(=N)n(CC(O)COc2ccc(C)cc2)c2ccccc21 (stereo unspecified)	i	2	-36	1	3	i
C=Cc1cccc(NC(=O)c2ccc(NC(=O)c3ccco3)cc2)c1	i	-1	3	2	31*	i
ClCc1csc(-c2ccc(Cl)cc2)n1	i	0	-1	-4	13*	i
CSc1ccc(NC(=O)Nc2ccc(C(=O)NCC(=O)O)cc2)cc1	i	2	7	-1	15*	i
O=C(c1ccc(SCc2ccco2)c([N+](=O)[O-])c1)N1CCOCC1	i	0	-3	3	-1	i
Nc1c(C(=O)N/N=C/c2cccnc2)oc2nc(-c3ccco3)cc(-c3ccco3)c12	i	4	2	3	-3	i
CCC(CC)C(=O)Nc1cccc(C(=O)Nc2ccc(S(=O)(=O)Nc3ccc(C)cc3)cc2)c1	i	11	-11	0	19*	i
O=C(Nc1ccc2[nH]c(=S)sc2c1)Nc1ccccc1F	i	1	4	0	29*	i
Cc1noc(C)c1C(=O)N(CC(=O)Nc1ccccc1Br)Cc1ccco1	nt	-1	5	0	1	i
Cc1cccn2c(/C=N/OCc3cccc(F)c3)c(-c3ccc(Cl)cc3)nc12	i	3	95*	-3	-5	i
